# Test results: PubChem BioAssay (EPA / NIEHS)
# Where “and” joins values, the source holds several entries; their conditions need not be identical. Equal values may be shown once. Results filed as inconclusive are left out. The source holds several records for some structures; these can differ, active in one and inactive in another. Calls of active or inactive are those of the source. The calls were made as follows, unless noted: active = hit-call score of the fitted dose curve at least 0.9, where 1 is the maximum; inconclusive = response in the unintended direction; inactive = score below 0.9.
# Assays:
# [1] = BSK_4H_Eotaxin3: BioMAP Diversity Plus: 4H Assay for Eotaxin 3 Biomarker Activity (AID 2283000; active = hit-call score of the fitted dose curve at least 0.9, where 1 is the maximum; inactive = score below 0.9;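 also: CCL26 protein level quantified by ELISA in parallel with SRB cytotoxicity check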); conditions: primary human endothelial cells (HUVEC); actives raise or lower the signal
# In short: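 Human umbilical vein endothelial cells (BSK_4H system) dosed with test chemical; Eotaxin-3 (CCL26) measured by ELISA 24 h after dosing. Bidirectional curve fitting relative to DMSO negative control as baseline.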
# [2] = target: human Peroxisome Proliferator-activated Receptor delta (PPARd), PPARD (gene 5467) (UniProt Q03181); assay: ATG_PPARd_TRANS: Attagene TRANS-FACTORIAL HepG2 Assay for human Peroxisome Proliferator-activated Receptor delta (PPARd) (AID 2283002)
# In short: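 HepG2 cells transiently transfected with multiplexed GAL4-UAS reporter units and exogenous chimeric NR-Gal4 proteins; 24 h compound exposure. Reporter mRNA measured by RT-PCR, 6-FAM labelling, HpaI digestion and capillary electrophoresis; gain of signal versus DMSO.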
# [3] = read-out: Intercellular Adhesion Molecule 1 (ICAM1), ICAM1 (gene 3383); assay: BSK_3C_ICAM1: BioMAP Diversity Plus: 3C Assay for Intercellular Adhesion Molecule 1 (ICAM1) Biomarker Activity (AID 2283003; active = hit-call score of the fitted dose curve at least 0.9, where 1 is the maximum; inactive = score below 0.9); conditions: primary human endothelial cells (HUVEC); actives raise or lower the signal
# In short: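 ELISA read-out of ICAM-1; HUVEC (primary human), 3C system, 24 h post-dosing; bidirectional fit vs DMSO baseline.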
# [4] = target: human Retinoic Acid Receptor beta (RARb), RARB (gene 5915) (UniProt P10826); assay: ATG_RARb_TRANS: Attagene TRANS-FACTORIAL HepG2 Assay for human Retinoic Acid Receptor beta (AID 2283004)
# In short: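 Induction of reporter mRNA from a chimeric RARb-Gal4 construct was measured by RT-PCR, FAM labelling, HpaI digestion and capillary electrophoresis. Measurements followed 24 h compound treatment of transiently transfected human HepG2 liver cells, with DMSO as baseline.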
# [5] = BSK_3C_Proliferation: Cell Proliferation Assessment in the BioMAP Diversity Plus: 3C Assay (AID 2283006; active = hit-call score of the fitted dose curve at least 0.9, where 1 is the maximum; inactive = score below 0.9;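 as to AC50: potency may reflect either rise or fall in cell number versus DMSO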); conditions: primary human endothelial cells (HUVEC)
# In short: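 HUVEC, sub-confluent; 48 h chemical exposure; 10% TCA fix, 0.1% SRB stain, A560 total protein. Gain or loss of signal fitted both directions vs DMSO control.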
# [6] = target: Peroxisome proliferator-activated receptor gamma (Homo sapiens) (UniProt P37231); assay: ATG_PPARg_TRANS: Attagene TRANS-FACTORIAL HepG2 Assay for human Peroxisome Proliferator-activated Receptor-gamma (PPARg) (AID 2283007)
# In short: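 Chimeric NR-Gal4 transactivation is measured in transiently transfected HepG2 cells by reporter mRNA induction at 24 h. Detection uses RT-PCR with fluorescent labelling and capillary electrophoresis; DMSO defines baseline.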
# [7] = target: Nuclear receptor subfamily 1 group I member 2 (Homo sapiens) (UniProt O75469); assay: ATG_PXR_TRANS: Attagene TRANS-FACTORIAL HepG2 Assay for human Pregnane X Receptor (PXR) (AID 2283008)
# In short: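 Transactivation by exogenous PXR–GAL4 fusion measured as reporter transcript induction after 24 h compound treatment of transfected human HepG2 cells. Read-out via RT-PCR and capillary electrophoresis of labelled fragments, fitted upward relative to DMSO.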
# [8] = target: human Retinoic Acid Receptor gamma (RARg), RARG (gene 5916) (UniProt P13631); assay: ATG_RARg_TRANS: Attagene TRANS-FACTORIAL HepG2 Assay for human Retinoic Acid Receptor gamma (RARg) (AID 2283009)
# In short: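 Readout: reporter transcript levels via RT-PCR, 6-FAM primer-extension labelling, HpaI digestion and capillary electrophoresis. Cells: HepG2 carrying transfected RARg-GAL4 chimera plus UAS reporter set. Dosing 24 h; DMSO negative control.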
# [9] = target: human Peroxisome Proliferator-activated Receptor alpha (PPARa), PPARA (gene 5465) (UniProt Q07869); assay: ATG_PPARa_TRANS: Attagene TRANS-FACTORIAL HepG2 Assay for human Peroxisome Proliferator-activated Receptor alpha (PPARa) (AID 2283001);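 as to AC50: potency for gain of reporter signal over DMSO so agonist or activator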
# In short: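 Exposure: 24 h, transiently transfected HepG2 cells. Endpoint: GAL4-UAS reporter mRNA, RT-PCR with capillary electrophoresis fluorescence. Baseline: DMSO; increases fitted.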
# [10] = target: Retinoic acid receptor alpha (Homo sapiens) (UniProt P10276); assay: ATG_RARa_TRANS: Attagene TRANS-FACTORIAL HepG2 Assay for human Retinoic Acid Receptor alpha (RARa) (AID 2283005)
# In short: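 HepG2 cells transiently transfected with multiple reporter units expressing chimeric RARα-GAL4 fusion, with GAL4-UAS-driven reporters. After 24 h compound exposure, reporter mRNA induction quantified by RT-PCR and capillary electrophoresis with fluorescent labeling; gain-of-signal fitted relative to DMSO control.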
# human Peroxisome Proliferator-activated Receptor delta (PPARd), PPARD (gene 5467), sequence (Q03181 whole entry, looked up, the tested form may be a part): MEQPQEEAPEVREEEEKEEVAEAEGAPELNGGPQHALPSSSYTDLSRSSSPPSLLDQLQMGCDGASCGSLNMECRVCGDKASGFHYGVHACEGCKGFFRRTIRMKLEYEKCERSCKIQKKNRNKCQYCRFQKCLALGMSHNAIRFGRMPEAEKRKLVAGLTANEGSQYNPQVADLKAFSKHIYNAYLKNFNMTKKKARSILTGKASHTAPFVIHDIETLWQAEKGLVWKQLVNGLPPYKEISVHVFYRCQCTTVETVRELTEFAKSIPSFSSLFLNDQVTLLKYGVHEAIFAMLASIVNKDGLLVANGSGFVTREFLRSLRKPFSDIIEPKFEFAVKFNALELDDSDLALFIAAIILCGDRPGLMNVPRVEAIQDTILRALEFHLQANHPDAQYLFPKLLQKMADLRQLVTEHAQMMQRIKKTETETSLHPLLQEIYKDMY
# Peroxisome proliferator-activated receptor gamma (Homo sapiens), sequence (P37231 whole entry, looked up, the tested form may be a part): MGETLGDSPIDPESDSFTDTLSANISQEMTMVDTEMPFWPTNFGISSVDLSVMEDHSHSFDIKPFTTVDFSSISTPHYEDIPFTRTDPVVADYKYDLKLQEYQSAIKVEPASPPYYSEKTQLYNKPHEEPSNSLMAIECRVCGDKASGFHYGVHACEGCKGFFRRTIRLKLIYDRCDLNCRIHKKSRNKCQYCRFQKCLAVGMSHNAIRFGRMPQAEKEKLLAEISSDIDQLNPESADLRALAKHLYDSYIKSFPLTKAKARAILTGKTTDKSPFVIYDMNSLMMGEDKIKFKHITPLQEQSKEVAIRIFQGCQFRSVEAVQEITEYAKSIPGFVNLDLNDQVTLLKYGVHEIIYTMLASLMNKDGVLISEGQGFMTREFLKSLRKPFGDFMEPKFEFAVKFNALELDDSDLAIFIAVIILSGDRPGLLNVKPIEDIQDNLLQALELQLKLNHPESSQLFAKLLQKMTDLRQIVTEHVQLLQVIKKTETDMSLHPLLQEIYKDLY
# human Retinoic Acid Receptor beta (RARb), RARB (gene 5915), sequence (P10826 whole entry, looked up, the tested form may be a part): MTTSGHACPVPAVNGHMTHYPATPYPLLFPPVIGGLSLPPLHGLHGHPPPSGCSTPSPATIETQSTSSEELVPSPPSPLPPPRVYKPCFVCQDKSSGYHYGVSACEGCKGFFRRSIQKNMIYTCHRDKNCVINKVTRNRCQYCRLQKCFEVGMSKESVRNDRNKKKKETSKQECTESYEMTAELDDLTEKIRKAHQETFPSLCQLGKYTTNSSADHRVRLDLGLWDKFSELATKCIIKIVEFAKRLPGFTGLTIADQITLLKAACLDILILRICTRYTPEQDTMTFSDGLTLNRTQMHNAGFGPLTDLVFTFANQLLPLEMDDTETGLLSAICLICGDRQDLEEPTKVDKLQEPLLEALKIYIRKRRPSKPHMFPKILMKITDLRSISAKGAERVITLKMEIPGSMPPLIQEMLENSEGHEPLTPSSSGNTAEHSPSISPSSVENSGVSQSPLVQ
# human Retinoic Acid Receptor gamma (RARg), RARG (gene 5916), sequence (P13631 whole entry, looked up, the tested form may be a part): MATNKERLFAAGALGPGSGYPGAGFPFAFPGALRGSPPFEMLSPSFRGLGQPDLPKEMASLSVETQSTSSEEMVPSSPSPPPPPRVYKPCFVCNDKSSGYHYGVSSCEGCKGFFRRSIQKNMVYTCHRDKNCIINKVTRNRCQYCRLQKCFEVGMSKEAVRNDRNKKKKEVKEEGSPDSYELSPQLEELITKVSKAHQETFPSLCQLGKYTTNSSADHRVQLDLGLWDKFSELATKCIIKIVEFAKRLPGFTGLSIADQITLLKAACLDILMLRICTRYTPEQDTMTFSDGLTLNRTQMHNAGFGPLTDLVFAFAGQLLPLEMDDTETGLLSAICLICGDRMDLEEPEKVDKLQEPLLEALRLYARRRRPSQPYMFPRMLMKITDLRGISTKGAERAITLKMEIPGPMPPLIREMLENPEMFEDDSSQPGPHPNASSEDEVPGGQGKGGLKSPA
# human Peroxisome Proliferator-activated Receptor alpha (PPARa), PPARA (gene 5465), sequence (Q07869 whole entry, looked up, the tested form may be a part): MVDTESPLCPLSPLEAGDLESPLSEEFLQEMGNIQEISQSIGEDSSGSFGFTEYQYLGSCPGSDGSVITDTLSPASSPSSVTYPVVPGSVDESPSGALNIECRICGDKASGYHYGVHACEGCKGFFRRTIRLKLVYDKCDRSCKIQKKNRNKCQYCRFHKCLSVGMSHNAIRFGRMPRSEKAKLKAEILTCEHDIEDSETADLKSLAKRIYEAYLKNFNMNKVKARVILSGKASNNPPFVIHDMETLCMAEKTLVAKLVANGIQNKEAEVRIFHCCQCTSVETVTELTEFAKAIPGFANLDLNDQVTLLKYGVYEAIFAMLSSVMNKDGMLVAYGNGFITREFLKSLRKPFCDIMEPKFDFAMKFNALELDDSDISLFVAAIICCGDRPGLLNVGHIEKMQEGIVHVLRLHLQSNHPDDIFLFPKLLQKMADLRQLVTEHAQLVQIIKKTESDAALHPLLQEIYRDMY
# Nuclear receptor subfamily 1 group I member 2 (Homo sapiens), sequence (O75469 whole entry, looked up, the tested form may be a part): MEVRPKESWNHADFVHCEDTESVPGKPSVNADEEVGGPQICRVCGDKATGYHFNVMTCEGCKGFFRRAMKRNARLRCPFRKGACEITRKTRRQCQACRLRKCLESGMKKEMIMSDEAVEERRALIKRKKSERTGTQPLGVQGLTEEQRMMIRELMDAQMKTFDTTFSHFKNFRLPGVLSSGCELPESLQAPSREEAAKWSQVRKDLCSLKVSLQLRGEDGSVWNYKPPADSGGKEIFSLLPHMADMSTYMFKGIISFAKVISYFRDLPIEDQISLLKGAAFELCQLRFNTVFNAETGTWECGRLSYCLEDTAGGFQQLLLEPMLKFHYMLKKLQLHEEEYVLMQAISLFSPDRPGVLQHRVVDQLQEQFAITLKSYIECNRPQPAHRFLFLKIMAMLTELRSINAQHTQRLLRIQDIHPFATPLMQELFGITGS
# Retinoic acid receptor alpha (Homo sapiens), sequence (P10276 whole entry, looked up, the tested form may be a part): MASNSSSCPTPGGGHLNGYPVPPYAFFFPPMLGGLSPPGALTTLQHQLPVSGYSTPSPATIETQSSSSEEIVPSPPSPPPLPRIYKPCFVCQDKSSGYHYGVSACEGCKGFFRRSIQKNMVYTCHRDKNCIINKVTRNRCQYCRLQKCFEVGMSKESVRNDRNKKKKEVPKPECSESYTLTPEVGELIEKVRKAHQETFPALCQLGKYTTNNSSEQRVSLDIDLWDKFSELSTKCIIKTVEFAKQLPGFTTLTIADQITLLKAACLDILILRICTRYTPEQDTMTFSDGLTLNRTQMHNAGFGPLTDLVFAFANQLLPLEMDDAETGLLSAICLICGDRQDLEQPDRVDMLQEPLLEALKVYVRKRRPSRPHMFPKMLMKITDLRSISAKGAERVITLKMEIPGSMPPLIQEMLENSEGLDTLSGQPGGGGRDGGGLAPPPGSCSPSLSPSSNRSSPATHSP
smiles,measurement,setting,value
O=C(c1ccccc1)C1CCCCC1,outcome,[1],inactive
same,outcome,[2],inactive
same,outcome,[3],inactive
same,outcome,[4],inactive
same,outcome,[5],inactive
same,AC50,[6],61.5 µM (active)
same,outcome,[6],inactive
same,AC50,[7],29.1 µM (active) and 8.99 µM (active) and 19.7 µM (active)
same,outcome,[7],inactive
same,outcome,[8],inactive
Cc1nn(C)c(Oc2ccccc2)c1C=NOCc1ccc(C(=O)OC(C)(C)C)cc1,outcome,[9],inactive
same,outcome,[2],inactive
same,outcome,[3],inactive
same,outcome,[4],inactive
same,outcome,[10],inactive
same,AC50,[5],7.65 µM (active)
same,AC50,[6],1.88 µM (active)
same,outcome,[7],inactive
same,outcome,[8],inactive
CCCCC(CC)COC(=O)c1ccccc1C(=O)O (centres undefined),outcome,[1],inactive
same,outcome,[9],inactive
same,outcome,[2],inactive
same,outcome,[3],inactive
same,outcome,[5],inactive
same,outcome,[7],inactive
c1ccc2[nH]c(-c3cscn3)nc2c1,outcome,[9],inactive
same,outcome,[2],inactive
same,outcome,[3],inactive
same,outcome,[4],inactive
same,outcome,[10],inactive
same,outcome,[5],inactive
same,outcome,[6],inactive
same,outcome,[7],inactive
CCNc1nc(N)nc(Cl)n1,outcome,[1],inactive
same,outcome,[9],inactive
same,outcome,[2],inactive
same,outcome,[3],inactive
same,outcome,[4],inactive
same,outcome,[10],inactive
same,outcome,[5],inactive
same,outcome,[7],inactive
CCCCC(CC)CN1C(=O)C2C3C=CC(C3)C2C1=O (centres undefined),outcome,[1],inactive
same,outcome,[2],inactive
same,outcome,[3],inactive
same,AC50,[5],31.2 µM (active)
same,AC50,[6],50 µM (active)
same,AC50,[7],14.6 µM (active)
CCC(O)=C1C(=O)CC(C(=O)O)CC1=O (centres undefined),outcome,[1],inactive
same,outcome,[3],inactive
same,outcome,[4],inactive
same,outcome,[10],inactive
same,outcome,[5],inactive
same,AC50,[6],22.3 µM (active)
same,outcome,[8],inactive
COCCO,outcome,[1],inactive
same,outcome,[9],inactive
same,outcome,[3],inactive
same,outcome,[4],inactive
same,outcome,[10],inactive
same,outcome,[5],inactive
same,outcome,[6],inactive
same,outcome,[7],inactive
same,outcome,[8],inactive
CN(C)C(=O)Nc1ccc(Cl)c(Cl)c1,outcome,[1],inactive
same,AC50,[9],15 µM (active)
same,outcome,[9],inactive
same,outcome,[2],inactive
same,outcome,[3],inactive
same,outcome,[4],inactive
same,outcome,[10],inactive
same,outcome,[5],inactive
same,outcome,[6],inactive
same,AC50,[7],6.84 µM (active)
same,outcome,[7],inactive
same,outcome,[8],inactive
COC(=O)c1ccccc1C(=O)O,outcome,[1],inactive
same,outcome,[3],inactive
same,outcome,[5],inactive
same,outcome,[6],inactive
same,outcome,[7],inactive
same,outcome,[8],inactive
CCSC(=O)N(CC(C)C)CC(C)C,outcome,[3],inactive
same,outcome,[4],inactive
same,outcome,[5],inactive
same,outcome,[6],inactive
CCC(C)OC(=O)N1CCCCC1CCO (centres undefined),outcome,[9],inactive
same,outcome,[2],inactive
same,outcome,[3],inactive
same,outcome,[4],inactive
same,outcome,[5],inactive
same,outcome,[6],inactive
same,AC50,[7],9.99 µM (active)
same,outcome,[7],inactive
O=C(O)c1ccccc1,outcome,[9],inactive
same,outcome,[3],inactive
same,outcome,[5],inactive
same,outcome,[6],inactive
N[C@@H](Cc1cc(I)c(Oc2ccc(O)c(I)c2)c(I)c1)C(=O)O,outcome,[9],inactive
same,outcome,[2],inactive
same,outcome,[3],inactive
same,outcome,[5],inactive
same,AC50,[6],49.8 µM (active) and 34.9 µM (active) and 4.02 µM (active)
same,outcome,[6],inactive
same,AC50,[7],30.5 µM (active) and 26.8 µM (active) and 6.08 µM (active)
same,outcome,[7],inactive
N#CSCSc1nc2ccccc2s1,outcome,[9],inactive
same,outcome,[2],inactive
same,AC50,[3],6.48 µM (active) and 15.4 µM (active)
same,AC50,[5],824 nM (active) and 2.52 µM (active)
same,AC50,[6],23.1 µM (active)
same,outcome,[6],inactive
same,outcome,[7],inactive
same,outcome,[8],inactive
CCOC(=O)[C@H](C)Oc1ccc(Oc2nc3ccc(Cl)cc3o2)cc1,outcome,[3],inactive
same,outcome,[10],inactive
same,outcome,[5],inactive
same,outcome,[6],inactive
same,outcome,[7],inactive
same,outcome,[8],inactive
CCCCCOC(=O)COc1cc(N2C(=O)C3=C(CCCC3)C2=O)c(F)cc1Cl,outcome,[9],inactive
same,outcome,[3],inactive
same,outcome,[4],inactive
same,outcome,[10],inactive
same,AC50,[5],14.3 µM (active)
same,outcome,[6],inactive
same,outcome,[7],inactive
CCOC(=O)C(C)Oc1ccc(Oc2nc3ccc(Cl)cc3o2)cc1 (centres undefined),outcome,[3],inactive
same,outcome,[4],inactive
same,outcome,[5],inactive
same,outcome,[6],inactive
same,outcome,[7],inactive
S=C([S-])NCCNC(=S)[S-].[Mn+2],outcome,[9],inactive
same,outcome,[3],inactive
same,outcome,[6],inactive
Oc1ccc(C(c2ccc(O)cc2)C(Cl)(Cl)Cl)cc1,outcome,[9],inactive
same,AC50,[3],27.6 µM (active)
same,AC50,[5],19.8 µM (active)
same,outcome,[6],inactive
same,outcome,[7],inactive
COC(=O)c1c(Cl)nn(C)c1S(=O)(=O)NC(=O)Nc1nc(OC)cc(OC)n1,outcome,[9],inactive
same,outcome,[2],inactive
same,outcome,[3],inactive
same,outcome,[5],inactive
same,outcome,[6],inactive
same,outcome,[7],inactive
same,outcome,[8],inactive
CCCN(CCC)c1c([N+](=O)[O-])cc(C(F)(F)F)c(N)c1[N+](=O)[O-],outcome,[2],inactive
same,AC50,[3],36.8 µM (active)
same,outcome,[4],inactive
same,outcome,[10],inactive
same,AC50,[5],13.2 µM (active)
same,outcome,[6],inactive
same,AC50,[7],3.98 µM (active)
same,outcome,[8],inactive
COC(=O)c1ccc(I)cc1S(=O)(=O)NC(=O)Nc1nc(C)nc(OC)n1,outcome,[9],inactive
same,outcome,[3],inactive
same,outcome,[5],inactive
same,outcome,[6],inactive
O=C(Nc1ccc([N+](=O)[O-])cc1Cl)c1cc(Cl)ccc1O,outcome,[2],inactive
same,AC50,[3],20 µM (active)
same,outcome,[4],inactive
same,outcome,[10],inactive
same,AC50,[5],0.313 µM (active)
same,outcome,[6],inactive
same,outcome,[7],inactive
same,outcome,[8],inactive
COc1nc(C)nc(NC(=O)NS(=O)(=O)c2ccccc2OCCCl)n1,outcome,[2],inactive
same,outcome,[3],inactive
same,outcome,[5],inactive
same,outcome,[6],inactive
same,AC50,[7],40 µM (active)
same,outcome,[7],inactive
same,outcome,[8],inactive
C=CCOC(Cn1ccnc1)c1ccc(Cl)cc1Cl (centres undefined),outcome,[9],inactive
same,outcome,[2],inactive
same,outcome,[3],inactive
same,AC50,[5],21.5 µM (active)
same,AC50,[6],71.7 µM (active)
same,outcome,[7],inactive
